Laboratory results published in ChEMBL document CHEMBL1157539, “Thousands of chemical starting points for antimalarial lead identification” (Nature, 2010).

Columns and labels:
Format in all cases: functional
Plasmodium falciparum [1] = assay: GSK_TCMDC: Inhibition of Plasmodium falciparum 3D7 in whole red blood cells, using parasite LDH activity as an index of growth. Test compounds present at 2uM
Plasmodium falciparum [2] = assay: GSK_TCMDC: Inhibition of Plasmodium falciparum Dd2 in whole red blood cells, using parasite LDH activity as an index of growth. Test compounds present at 2uM
HepG2 = assay: GSK_TCMDC: Percent inhibition of human HepG2 cell line. Test compounds present at 10uM.

SMILES: CS(=O)(=O)Nc1ccc2[nH]cc(C3CCN(CC4CCC(NC(=O)/C=C/c5ccc(Cl)c(Cl)c5)CC4)CC3)c2n1 (centres undefined)
- Inhibition (Plasmodium falciparum [1]): 99%
- Inhibition (Plasmodium falciparum [2]): 10%
- Inhibition (HepG2): 2%

SMILES: CC(C)NCc1cccc(-c2ccc(NC(=O)c3cccc(C#N)c3)cc2)c1.O=C(O)C(F)(F)F
- Inhibition (Plasmodium falciparum [1]): 100%
- Inhibition (Plasmodium falciparum [2]): 95%
- Inhibition (HepG2): 22%

SMILES: O=C(Nc1ccc(OC2CCN(Cc3ccccc3)CC2)c(Cl)c1)c1ccc(F)cc1.O=C(O)C(F)(F)F
- Inhibition (Plasmodium falciparum [1]): 94%
- Inhibition (Plasmodium falciparum [2]): 92%
- Inhibition (HepG2): 30%

SMILES: Br.N=C1N=C(N)NC2(CCCCC2)N1OCCCOc1cccc2ccccc12
- Inhibition (Plasmodium falciparum [1]): 95%
- Inhibition (Plasmodium falciparum [2]): 96%
- Inhibition (HepG2): 67%

SMILES: COc1ccc(NC(=O)NC2CCN(c3ccnc4cc(Cl)ccc34)CC2)cc1.O=C(O)C(F)(F)F
- Inhibition (Plasmodium falciparum [1]): 83%
- Inhibition (Plasmodium falciparum [2]): 64%
- Inhibition (HepG2): 5%

SMILES: Cc1ccc(O)cc1Nc1ccnc2cc(-c3csc(CN4CCN(C)CC4)n3)ccc12
- Inhibition (Plasmodium falciparum [1]): 100%
- Inhibition (Plasmodium falciparum [2]): 77%
- Inhibition (HepG2): 6%

SMILES: COc1cc(-c2ccc3c(-c4ccc(C(=O)N5CCN(C)CC5)cc4)n[nH]c3n2)cc(OC)c1OC
- Inhibition (Plasmodium falciparum [1]): 91%
- Inhibition (Plasmodium falciparum [2]): 54%
- Inhibition (HepG2): 27%

SMILES: CCCCNC(=O)[C@H](CC1CCCCC1)NC(=O)c1ccc(O)c(-c2ccc(Cl)c(Cl)c2)c1
- Inhibition (Plasmodium falciparum [1]): 98%
- Inhibition (Plasmodium falciparum [2]): 99%
- Inhibition (HepG2): 0%

SMILES: CNC(=O)Cc1ccc(C(=O)Nc2cccc(-c3ccc(-c4nc5cccc(C)c5[nH]4)s3)c2)cc1
- Inhibition (Plasmodium falciparum [1]): 91%
- Inhibition (Plasmodium falciparum [2]): 25%
- Inhibition (HepG2): 66%

SMILES: N#CCCN1CCN(Cc2ccc(-c3ccc(-c4nc5cc(F)ccc5[nH]4)s3)cc2)CC1.O=C(O)C(F)(F)F
- Inhibition (Plasmodium falciparum [1]): 99%
- Inhibition (Plasmodium falciparum [2]): 38%
- Inhibition (HepG2): 58%

SMILES: O=C(Nc1ccc(N2CCNCC2)nc1)c1oc(-c2ccccc2)nc1C(F)(F)F
- Inhibition (Plasmodium falciparum [1]): 100%
- Inhibition (Plasmodium falciparum [2]): 62%
- Inhibition (HepG2): 7%

SMILES: COc1ccc2nccc([C@@H](O)CN3CCC(NCc4nc5c([N+](=O)[O-])cccc5[nH]4)CC3)c2c1.O=C(O)C(=O)O
- Inhibition (Plasmodium falciparum [1]): 100%
- Inhibition (Plasmodium falciparum [2]): 84%
- Inhibition (HepG2): 13%

SMILES: CN(C)CC(=O)N(Cc1ccc(Cl)c(Cl)c1)Cc1csc(-c2ccc(CNCc3ccccc3)cc2)n1.O=C(O)C(F)(F)F
- Inhibition (Plasmodium falciparum [1]): 96%
- Inhibition (Plasmodium falciparum [2]): 32%
- Inhibition (HepG2): 30%

SMILES: FC(F)(F)c1cccc(CCNc2nccc(NCc3ccc(Cl)cc3Cl)n2)c1
- Inhibition (Plasmodium falciparum [1]): 97%
- Inhibition (Plasmodium falciparum [2]): 59%
- Inhibition (HepG2): 8%

SMILES: CCCc1cc(OC)c(C[C@@H]2c3cc(O)c(Cl)cc3CCN2C)cc1OC.Cl
- Inhibition (Plasmodium falciparum [1]): 98%
- Inhibition (Plasmodium falciparum [2]): 98%
- Inhibition (HepG2): 3%

SMILES: Fc1ccc(Nc2nnc(CNC3CCN(Cc4ccc(Cl)c(Cl)c4)CC3)[nH]2)cc1
- Inhibition (Plasmodium falciparum [1]): 100%
- Inhibition (Plasmodium falciparum [2]): 36%
- Inhibition (HepG2): 18%

SMILES: COc1ccc(S(=O)(=O)Nc2cc(Br)cc3c2OCCC3)cc1N1CCN(C(=O)C(Cl)(Cl)Cl)CC1
- Inhibition (Plasmodium falciparum [1]): 90%
- Inhibition (Plasmodium falciparum [2]): 51%
- Inhibition (HepG2): 4%

SMILES: CN1CCN(CCCCNc2c3ccccc3nc3ccccc23)CC1
- Inhibition (Plasmodium falciparum [1]): 100%
- Inhibition (Plasmodium falciparum [2]): 0%
- Inhibition (HepG2): 37%

SMILES: COc1ccc(-c2ccc(NC(=O)c3cccc(F)c3)cc2)cc1CNC(C)C.O=C(O)C(F)(F)F
- Inhibition (Plasmodium falciparum [1]): 97%
- Inhibition (Plasmodium falciparum [2]): 14%
- Inhibition (HepG2): 17%

SMILES: COc1ccc2nccc([C@@H](O)CN3CCC(NC(=O)/C=C/c4c[nH]c5c(C)cccc45)CC3)c2c1
- Inhibition (Plasmodium falciparum [1]): 100%
- Inhibition (Plasmodium falciparum [2]): 88%
- Inhibition (HepG2): 23%

SMILES: CS(=O)(=O)Nc1cccc(-c2cnc3[nH]cc(-c4ccc(C(=O)O)cc4)c3c2)c1
- Inhibition (Plasmodium falciparum [1]): 98%
- Inhibition (Plasmodium falciparum [2]): 82%
- Inhibition (HepG2): 0%

SMILES: CCOc1cc(C(=O)NCCCN2CCN(c3cccc(Cl)c3)CC2)ccc1-c1nc2cc(Cl)c(F)cc2[nH]1
- Inhibition (Plasmodium falciparum [1]): 96%
- Inhibition (Plasmodium falciparum [2]): 19%
- Inhibition (HepG2): 16%

SMILES: O=C(Nc1nc(-c2ccccn2)cc2ccccc12)c1cccc(Cl)c1
- Inhibition (Plasmodium falciparum [1]): 96%
- Inhibition (Plasmodium falciparum [2]): 72%
- Inhibition (HepG2): 59%

SMILES: Cc1ccccc1C1CCN(C2CCC(NC(=O)/C=C/c3cccc(Cl)c3Cl)CC2)CC1 (centres undefined)
- Inhibition (Plasmodium falciparum [1]): 94%
- Inhibition (Plasmodium falciparum [2]): 23%
- Inhibition (HepG2): 74%

SMILES: CC(C)CCN1CCCN(Cc2ccc(C(=O)Nc3ccc(C(C)(C)C)cc3)cc2)CC1.O=C(O)C(F)(F)F
- Inhibition (Plasmodium falciparum [1]): 92%
- Inhibition (Plasmodium falciparum [2]): 12%
- Inhibition (HepG2): 49%

SMILES: Nc1cc(-c2ccc(Br)cc2O)nc2ccccc12
- Inhibition (Plasmodium falciparum [1]): 100%
- Inhibition (Plasmodium falciparum [2]): 50%
- Inhibition (HepG2): 23%

SMILES: O=C(O)C(F)(F)F.c1cc(CNCC2CCCO2)cc(-c2cccc(-c3nc4ccccc4[nH]3)c2)c1 (centres undefined)
- Inhibition (Plasmodium falciparum [1]): 100%
- Inhibition (Plasmodium falciparum [2]): 7%
- Inhibition (HepG2): 15%

SMILES: NC1CCN(Cc2ccc(-c3cccc(-c4nc5cc(F)ccc5[nH]4)c3)cc2)C1.O=C(O)C(F)(F)F (centres undefined)
- Inhibition (Plasmodium falciparum [1]): 100%
- Inhibition (Plasmodium falciparum [2]): 16%
- Inhibition (HepG2): 47%
